# Results published in ChEMBL document CHEMBL2218924, “A broad activity screen in support of a chemogenomic map for kinase signalling research and drug discovery” (Biochem J, 2013).
# Key:
# [1] = molecular target: Tyrosine-protein kinase Fer (Homo sapiens) (UniProt P16591); conditions: at 10 µM
# [2] = molecular target: Tyrosine-protein kinase Fes/Fps (Homo sapiens) (UniProt P07332); conditions: at 1 µM
# [3] = molecular target: Tyrosine-protein kinase Fes/Fps (Homo sapiens) (UniProt P07332); conditions: at 10 µM
# [4] = molecular target: Tyrosine-protein kinase Fgr (Homo sapiens) (UniProt P09769); conditions: at 10 µM
# [5] = molecular target: Vascular endothelial growth factor receptor 1 (Homo sapiens) (UniProt P17948); conditions: at 1 µM
# [6] = molecular target: Vascular endothelial growth factor receptor 1 (Homo sapiens) (UniProt P17948); conditions: at 10 µM
# [7] = molecular target: Receptor-type tyrosine-protein kinase FLT3 (Homo sapiens) (UniProt P36888); conditions: at 1 µM
# [8] = molecular target: Receptor-type tyrosine-protein kinase FLT3 (Homo sapiens) (UniProt P36888); conditions: at 10 µM
# [9] = molecular target: Vascular endothelial growth factor receptor 3 (Homo sapiens) (UniProt P35916); conditions: at 1 µM
# [10] = molecular target: Tyrosine-protein kinase Fgr (Homo sapiens) (UniProt P09769); conditions: at 1 µM
# Sequence of Vascular endothelial growth factor receptor 1 (Homo sapiens) (P17948 whole entry): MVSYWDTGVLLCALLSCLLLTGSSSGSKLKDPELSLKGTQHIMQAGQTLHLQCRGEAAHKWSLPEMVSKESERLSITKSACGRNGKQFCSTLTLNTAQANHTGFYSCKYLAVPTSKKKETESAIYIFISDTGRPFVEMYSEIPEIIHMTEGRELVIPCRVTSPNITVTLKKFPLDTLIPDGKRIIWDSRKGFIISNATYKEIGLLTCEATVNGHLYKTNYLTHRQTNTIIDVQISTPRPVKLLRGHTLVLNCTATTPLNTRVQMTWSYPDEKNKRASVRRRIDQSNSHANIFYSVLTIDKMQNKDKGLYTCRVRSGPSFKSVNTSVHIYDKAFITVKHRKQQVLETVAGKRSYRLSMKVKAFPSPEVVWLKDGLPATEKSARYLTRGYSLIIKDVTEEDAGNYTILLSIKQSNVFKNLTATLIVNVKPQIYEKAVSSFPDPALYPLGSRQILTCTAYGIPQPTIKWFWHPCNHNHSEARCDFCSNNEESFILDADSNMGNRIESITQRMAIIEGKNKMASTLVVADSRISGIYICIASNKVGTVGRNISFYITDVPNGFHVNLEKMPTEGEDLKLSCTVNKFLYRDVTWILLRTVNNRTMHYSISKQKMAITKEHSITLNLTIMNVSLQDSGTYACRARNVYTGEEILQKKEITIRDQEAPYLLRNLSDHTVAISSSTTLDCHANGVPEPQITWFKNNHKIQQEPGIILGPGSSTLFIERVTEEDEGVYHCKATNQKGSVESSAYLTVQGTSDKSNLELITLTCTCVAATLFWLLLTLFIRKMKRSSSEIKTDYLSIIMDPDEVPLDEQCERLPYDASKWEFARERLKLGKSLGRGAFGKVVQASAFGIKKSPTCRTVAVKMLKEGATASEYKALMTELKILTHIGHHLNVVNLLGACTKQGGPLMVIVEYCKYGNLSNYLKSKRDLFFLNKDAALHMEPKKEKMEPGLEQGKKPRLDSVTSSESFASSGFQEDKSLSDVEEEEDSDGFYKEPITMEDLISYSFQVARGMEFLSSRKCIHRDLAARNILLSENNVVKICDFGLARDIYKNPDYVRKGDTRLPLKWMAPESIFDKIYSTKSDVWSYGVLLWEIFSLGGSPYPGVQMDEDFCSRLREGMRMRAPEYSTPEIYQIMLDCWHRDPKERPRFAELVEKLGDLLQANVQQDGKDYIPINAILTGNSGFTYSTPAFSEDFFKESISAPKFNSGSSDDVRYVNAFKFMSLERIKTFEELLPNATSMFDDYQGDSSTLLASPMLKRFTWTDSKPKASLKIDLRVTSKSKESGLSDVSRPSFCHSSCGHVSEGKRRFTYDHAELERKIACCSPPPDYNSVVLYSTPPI
# Sequence of Tyrosine-protein kinase Fes/Fps (Homo sapiens) (P07332 whole entry): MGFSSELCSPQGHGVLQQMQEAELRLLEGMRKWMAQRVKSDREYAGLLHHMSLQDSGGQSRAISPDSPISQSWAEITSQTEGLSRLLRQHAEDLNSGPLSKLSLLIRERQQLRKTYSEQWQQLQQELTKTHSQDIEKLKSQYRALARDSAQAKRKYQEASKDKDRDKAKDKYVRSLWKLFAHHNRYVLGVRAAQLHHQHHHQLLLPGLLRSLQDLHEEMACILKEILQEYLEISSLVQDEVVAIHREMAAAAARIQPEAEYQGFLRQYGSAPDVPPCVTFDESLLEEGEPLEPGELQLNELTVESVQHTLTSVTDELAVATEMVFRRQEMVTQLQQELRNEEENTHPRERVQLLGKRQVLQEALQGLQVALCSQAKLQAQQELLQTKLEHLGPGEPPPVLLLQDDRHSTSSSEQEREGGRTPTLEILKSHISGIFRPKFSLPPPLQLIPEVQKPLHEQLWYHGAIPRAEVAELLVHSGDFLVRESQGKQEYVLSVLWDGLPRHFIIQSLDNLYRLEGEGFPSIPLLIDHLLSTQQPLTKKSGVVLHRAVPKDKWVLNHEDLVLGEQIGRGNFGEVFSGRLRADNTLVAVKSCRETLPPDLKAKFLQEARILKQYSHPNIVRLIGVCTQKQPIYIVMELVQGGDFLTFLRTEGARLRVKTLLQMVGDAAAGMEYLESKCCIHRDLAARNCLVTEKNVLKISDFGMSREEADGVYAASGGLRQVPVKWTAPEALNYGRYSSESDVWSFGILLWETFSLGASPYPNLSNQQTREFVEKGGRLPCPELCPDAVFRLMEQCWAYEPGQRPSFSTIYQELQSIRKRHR
# Sequence of Receptor-type tyrosine-protein kinase FLT3 (Homo sapiens) (P36888 whole entry): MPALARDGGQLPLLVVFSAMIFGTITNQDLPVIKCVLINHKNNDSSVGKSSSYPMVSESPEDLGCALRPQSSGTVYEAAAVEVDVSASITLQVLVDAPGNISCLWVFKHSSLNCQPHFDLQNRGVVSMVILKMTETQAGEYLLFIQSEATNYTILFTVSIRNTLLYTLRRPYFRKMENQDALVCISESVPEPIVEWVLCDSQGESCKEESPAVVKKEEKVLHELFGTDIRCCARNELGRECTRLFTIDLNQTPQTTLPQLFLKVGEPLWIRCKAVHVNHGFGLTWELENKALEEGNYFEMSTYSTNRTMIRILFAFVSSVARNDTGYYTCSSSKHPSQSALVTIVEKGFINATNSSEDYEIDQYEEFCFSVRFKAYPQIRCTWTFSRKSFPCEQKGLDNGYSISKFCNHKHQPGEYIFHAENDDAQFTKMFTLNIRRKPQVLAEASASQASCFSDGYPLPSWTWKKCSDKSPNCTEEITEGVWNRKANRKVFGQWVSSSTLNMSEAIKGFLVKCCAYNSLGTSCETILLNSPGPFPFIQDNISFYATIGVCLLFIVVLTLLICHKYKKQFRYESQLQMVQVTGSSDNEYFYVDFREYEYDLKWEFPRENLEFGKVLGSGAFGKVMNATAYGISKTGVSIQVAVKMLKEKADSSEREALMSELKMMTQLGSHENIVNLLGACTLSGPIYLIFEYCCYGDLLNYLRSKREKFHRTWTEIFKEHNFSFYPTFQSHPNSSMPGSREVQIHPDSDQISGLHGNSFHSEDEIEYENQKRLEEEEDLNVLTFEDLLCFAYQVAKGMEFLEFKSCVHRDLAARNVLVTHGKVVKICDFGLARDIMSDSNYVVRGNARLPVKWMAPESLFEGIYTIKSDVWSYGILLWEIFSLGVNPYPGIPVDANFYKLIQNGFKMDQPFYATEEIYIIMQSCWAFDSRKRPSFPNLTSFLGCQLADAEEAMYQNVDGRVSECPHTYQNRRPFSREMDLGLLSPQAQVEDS
# Sequence of Tyrosine-protein kinase Fgr (Homo sapiens) (P09769 2-529 limits assumed): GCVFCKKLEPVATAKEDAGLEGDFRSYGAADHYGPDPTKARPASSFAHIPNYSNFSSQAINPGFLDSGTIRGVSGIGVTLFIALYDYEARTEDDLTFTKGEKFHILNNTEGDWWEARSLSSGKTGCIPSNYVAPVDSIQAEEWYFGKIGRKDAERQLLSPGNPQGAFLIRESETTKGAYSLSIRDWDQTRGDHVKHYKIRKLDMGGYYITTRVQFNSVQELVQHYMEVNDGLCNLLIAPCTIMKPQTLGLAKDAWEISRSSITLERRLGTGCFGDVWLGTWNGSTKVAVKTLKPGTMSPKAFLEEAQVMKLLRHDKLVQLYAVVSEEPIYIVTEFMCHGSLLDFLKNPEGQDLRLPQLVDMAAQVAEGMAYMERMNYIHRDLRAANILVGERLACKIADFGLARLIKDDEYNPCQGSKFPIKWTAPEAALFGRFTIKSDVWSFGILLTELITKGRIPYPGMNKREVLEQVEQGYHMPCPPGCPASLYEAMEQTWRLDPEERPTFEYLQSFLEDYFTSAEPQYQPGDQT
# Sequence of Tyrosine-protein kinase Fer (Homo sapiens) (P16591 whole entry, looked up): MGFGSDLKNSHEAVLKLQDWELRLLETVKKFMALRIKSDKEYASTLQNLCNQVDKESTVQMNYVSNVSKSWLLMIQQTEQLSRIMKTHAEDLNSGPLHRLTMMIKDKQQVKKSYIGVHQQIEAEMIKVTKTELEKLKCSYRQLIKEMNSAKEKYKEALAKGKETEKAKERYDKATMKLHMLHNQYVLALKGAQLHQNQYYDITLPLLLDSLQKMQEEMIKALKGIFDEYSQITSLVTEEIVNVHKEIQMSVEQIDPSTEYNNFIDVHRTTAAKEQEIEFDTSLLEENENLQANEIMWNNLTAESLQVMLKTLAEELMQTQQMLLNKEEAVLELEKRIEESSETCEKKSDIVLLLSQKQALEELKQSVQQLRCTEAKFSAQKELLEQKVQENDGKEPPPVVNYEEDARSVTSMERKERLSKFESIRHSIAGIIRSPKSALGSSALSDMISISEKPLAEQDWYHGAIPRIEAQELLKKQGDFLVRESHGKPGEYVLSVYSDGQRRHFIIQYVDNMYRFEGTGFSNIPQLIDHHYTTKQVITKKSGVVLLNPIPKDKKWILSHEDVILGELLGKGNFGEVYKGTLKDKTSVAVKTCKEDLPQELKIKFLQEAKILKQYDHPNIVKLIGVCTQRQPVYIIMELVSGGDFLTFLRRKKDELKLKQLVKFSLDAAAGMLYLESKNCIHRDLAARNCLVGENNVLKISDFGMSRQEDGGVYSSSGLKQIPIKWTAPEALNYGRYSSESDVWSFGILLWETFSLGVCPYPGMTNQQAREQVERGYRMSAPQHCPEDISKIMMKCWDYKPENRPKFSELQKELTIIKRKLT
SMILES,residual activity [1],residual activity [2],residual activity [3],residual activity [4],residual activity [5],residual activity [6],residual activity [7],residual activity [8],residual activity [9],residual activity [10]
COc1ccc2c(c1)c(C1=C(c3c[nH]c4ccccc34)C(=O)NC1=O)cn2CCCN(C)C,58%,96%,26%,33%,2%,0%,21%,0%,2%,–
CCCCc1c(-c2ccc(OC)cc2)[nH]c2nccnc12,91%,34%,51%,78%,44%,32%,27%,30%,6%,61%
N#C/C(=C1/Nc2ccccc2S1)c1ccnc(NCCc2cccnc2)n1,60%,96%,73%,44%,78%,33%,–,–,68%,81%
CCN(CC)CCNC(=O)c1c(C)[nH]c(/C=C2\C(=O)Nc3ccc(Cl)cc32)c1C,14%,14%,2%,2%,5%,0%,1%,-1%,0%,8%
O=C(c1ccccc1)c1ccc(N2CCOCC2)cc1O,97%,116%,93%,–,100%,93%,83%,53%,87%,–
COc1cc2nccc(Oc3ccc(NC(=S)NC(=O)c4ccccc4C)cc3)c2cc1OC,34%,79%,36%,3%,5%,0%,75%,31%,1%,14%
CC(C)[C@H](CO)Nc1nc(Nc2cc(N)cc(Cl)c2)c2ncn(C(C)C)c2n1,23%,57%,12%,3%,–,–,12%,2%,11%,33%
O=C1C(Cl)=C(N2C(=O)CCC2=O)C(=O)c2ccccc21,91%,83%,97%,96%,96%,84%,90%,87%,91%,94%
COc1cc2ncnc(Nc3cccc(Cl)c3)c2cc1OC,105%,119%,86%,12%,60%,16%,111%,52%,47%,52%
N#Cc1c(NC(=O)c2cccc3ccccc23)sc2c1CCCC2,97%,–,95%,135%,–,–,–,77%,92%,99%
Nc1n[nH]c2nc3ccccc3nc12,90%,95%,87%,87%,89%,66%,70%,45%,79%,100%
Oc1cccc(-c2nc(N3CCOCC3)c3oc4ncccc4c3n2)c1,99%,137%,–,97%,91%,80%,89%,72%,–,118%
Cn1sc(=O)n(Cc2ccccc2)c1=O,91%,93%,85%,95%,85%,73%,86%,81%,85%,90%
O=C(CCCc1ccc(-c2ccccc2F)cc1)Nc1ccc(O)cc1,91%,107%,100%,92%,109%,100%,101%,87%,101%,93%
O=S(=O)(NCCNC/C=C/c1ccc(Br)cc1)c1cccc2cnccc12,71%,75%,27%,59%,–,35%,–,46%,81%,–
Nc1ncnc2[nH]nc(Nc3ccc(F)cc3)c12,99%,98%,–,18%,–,35%,114%,94%,80%,56%
O=C1Nc2ccccc2/C1=C\c1c(Cl)[nH]c2ccccc12,67%,99%,78%,64%,–,38%,–,55%,64%,–
CC(C)c1nn(-c2c(Cl)cccc2Cl)c2nc(Cc3ccc(OCCO)cc3)[nH]c(=O)c12,95%,109%,97%,95%,90%,82%,81%,81%,84%,–
O=C(O)/C=C/c1cc(Br)c(Br)c(Br)c1Br,107%,97%,74%,103%,92%,67%,72%,27%,79%,104%
NC(=O)Nc1sc(-c2ccc(F)cc2)cc1C(N)=O,50%,78%,24%,4%,17%,2%,22%,3%,4%,28%
CC(C)(C)n1nc(Cc2cccc3ccccc23)c2c(N)ncnc21,39%,95%,27%,4%,62%,14%,102%,75%,42%,35%

SMILES,residual activity [1],residual activity [2],residual activity [3],residual activity [4],residual activity [5],residual activity [6],residual activity [7],residual activity [8],residual activity [9],residual activity [10]
O=c1cc(N2CCOCC2)oc2c1ccc1ccccc12,96%,–,98%,94%,98%,95%,101%,97%,94%,107%
CCCC(=O)Oc1ccc2[nH]c(C(=O)c3cc4ccccc4[nH]3)cc2c1,98%,104%,81%,82%,83%,86%,73%,50%,73%,97%
CCCCc1c(-c2ccc(O)cc2)[nH]c2nccnc12,81%,35%,12%,36%,43%,11%,29%,6%,6%,57%
NCCNc1ncc(C(N)=O)c(Nc2cccc(C(F)(F)F)c2)n1,47%,32%,3%,6%,–,–,50%,5%,–,30%
O=C(c1cc2cc(O)ccc2[nH]1)c1cc2cc(O)ccc2[nH]1,55%,–,28%,2%,20%,2%,0%,0%,4%,5%
CN(C)S(=O)(=O)c1ccc2c(c1)/C(=C/c1cc3c([nH]1)CCCC3)C(=O)N2,68%,82%,61%,9%,67%,56%,27%,41%,33%,21%
COc1cc2c(cc1OC)-c1n[nH]c(Nc3cccc(F)c3)c1C2,82%,–,59%,4%,–,–,47%,5%,–,20%
Nc1ncnc2c1c(-c1ccc(Oc3ccccc3)cc1)cn2C1CCCC1,45%,112%,52%,0%,15%,0%,19%,0%,1%,2%
O=C1NC(=O)C(c2c[nH]c3ccccc23)=C1c1c[nH]c2ccccc12,52%,–,48%,60%,4%,1%,19%,1%,2%,98%
CSc1nc(-c2ccc(F)cc2)c(-c2ccnc(NC(C)c3ccccc3)c2)[nH]1 (stereo not drawn),–,102%,87%,71%,–,80%,86%,83%,97%,84%
O=C1Cc2c([nH]c3ccc(Br)cc23)-c2ccccc2N1,–,63%,38%,–,77%,39%,65%,34%,56%,–
c1ccc(-c2cnc(Nc3ccc(OCCN4CCCC4)cc3)s2)cc1,–,123%,59%,11%,4%,0%,4%,0%,2%,63%
CCN1/C(=C/C(C)=O)Sc2ccc(OC)cc21,–,–,–,73%,–,81%,64%,39%,–,–
N#C/C(=C\c1ccc(O)c(O)c1)C(=O)NCc1ccccc1,–,124%,76%,82%,–,–,–,–,–,–
Nc1nccc(-c2c(-c3ccc(F)cc3)ncn2C2CCNCC2)n1,–,–,–,25%,–,–,–,–,69%,–
O=c1cc(N2CCNCC2)oc2c(-c3ccccc3)cccc12,95%,–,89%,90%,88%,95%,78%,81%,96%,–
O=C(NC(NC(=S)Nc1ccc(F)c([N+](=O)[O-])c1)C(Cl)(Cl)Cl)C(c1ccccc1)c1ccccc1 (stereo not drawn),103%,–,–,–,–,–,99%,82%,93%,–
O=C1Cc2c([nH]c3ccc([N+](=O)[O-])cc23)-c2ccccc2N1,–,35%,43%,48%,49%,24%,30%,20%,29%,40%
Cn1c2ccccc2c2c3c(c4c5ccccc5n(CCC#N)c4c21)CNC3=O,4%,–,–,47%,4%,4%,0%,0%,2%,41%
COc1ccc(CNC(=O)Nc2ncc([N+](=O)[O-])s2)cc1,–,–,–,28%,74%,49%,–,–,59%,31%
COc1ccc(-c2cnc3c(-c4ccsc4)cnn3c2)cc1,98%,–,82%,–,33%,48%,53%,19%,21%,–

SMILES,residual activity [1],residual activity [2],residual activity [3],residual activity [4],residual activity [5],residual activity [6],residual activity [7],residual activity [8],residual activity [9],residual activity [10]
CCOC(=O)c1c(C)[nH]c(/C=C2\C(=O)Nc3ccccc32)c1C,–,119%,80%,74%,38%,15%,6%,9%,1%,87%
O=C1Nc2ccc(Cl)cc2/C1=C/c1cc(Cl)c(O)c(Cl)c1,–,–,–,42%,55%,1%,21%,1%,3%,96%
O=C1NC(=O)c2c1c1c3ccccc3[nH]c1n1cncc21,–,79%,56%,45%,16%,3%,18%,5%,0%,75%
Fc1ccc(-c2nc3n(c2-c2ccncc2)CCS3)cc1,–,–,–,97%,–,–,98%,82%,89%,–
COc1ccc(Cl)cc1NC(=O)Nc1cc(C)nc2ccccc12,–,–,94%,82%,96%,91%,–,–,–,99%
O=C1NC(=O)C(c2cn(CCCO)c3ncccc23)=C1c1cnccn1,94%,–,–,97%,41%,46%,57%,51%,28%,95%
Nc1nc(Nc2ccc(S(N)(=O)=O)cc2)nn1C(=O)c1c(F)cccc1F,55%,–,–,20%,18%,2%,–,5%,1%,63%
O=C(Nc1nc2ccccc2n1CCN1CCOCC1)c1cccc([N+](=O)[O-])c1,–,101%,74%,–,–,–,38%,29%,36%,102%
O=C(Nc1ccc(Cl)cc1)c1ccccc1NCc1ccncc1,101%,–,–,–,0%,2%,–,65%,0%,–
CC(C)(C)c1nc2c3ccc(F)cc3c3c(=O)[nH]ccc3c2[nH]1,27%,–,–,–,–,–,45%,26%,28%,–
NC(=O)c1cccc(-c2cc(Nc3ccc(OC(F)(F)F)cc3)ncn2)c1,–,125%,99%,–,–,–,97%,93%,90%,–
Nc1ncnc2c1cnn2-c1ccccc1,–,–,–,85%,96%,88%,95%,55%,99%,–
NC(=O)c1ccc(-c2nc(-c3ccc4c(c3)OCCO4)c(-c3ccccn3)[nH]2)cc1,–,–,–,–,82%,70%,64%,51%,79%,–
O=c1c(-c2ccc(F)cc2)c(-c2ccncc2)[nH]n1-c1ccc(Cl)cc1,–,–,–,65%,100%,50%,–,–,–,–
O=C1NC(=O)C(c2cn(CCCn3ccnc3)c3ccccc23)=C1Nc1ccccc1,52%,–,–,59%,51%,11%,14%,0%,58%,–
COc1cc2nccc(Oc3ccc(NC(=O)Nc4cc(C)on4)c(Cl)c3)c2cc1OC,–,78%,46%,4%,–,–,–,–,-1%,8%
CC(C)N(CCC(=O)c1ccc2ccccc2c1)Cc1ccccc1,87%,–,–,–,–,–,–,82%,–,–
Cc1cc(C)c(/C=C2\C(=O)Nc3ccccc32)[nH]1,55%,–,–,30%,3%,0%,1%,0%,1%,53%
CN([C@@H](Cc1ccc(OS(=O)(=O)c2cccc3cnccc23)cc1)C(=O)N1CCN(c2ccccc2)CC1)S(=O)(=O)c1cccc2cnccc12,–,–,–,–,–,–,–,76%,–,–
